Data taken from PubChem BioAssay AID1209 (Sanford-Burnham Center for Chemical Genomics, 2008).
Among all 190,000 compounds or so, about 810 (0.43%) were called active. Many of the other results were omitted from the sample, so actives are more common in it than they were. Unmarked numbers belong to inactive results. Rule as the data show it: active = inhibition above about 50%; inactive = the rest.

Each compound was assayed against Mannose-6-phosphate isomerase (Homo sapiens) (UniProt P34949) (assay: inhibitors of human PMI, primary screen, biochemical, fluorescence intensity, coupled assay (AID 1209;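 also: plate controls were DMSO vehicle for no effect and wells lacking substrate for full effect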)). Conditions: purified PMI enzyme, at 20 µM, stronger effect = higher value.
Mannose-6-phosphate isomerase (Homo sapiens), sequence (P34949 whole entry, looked up): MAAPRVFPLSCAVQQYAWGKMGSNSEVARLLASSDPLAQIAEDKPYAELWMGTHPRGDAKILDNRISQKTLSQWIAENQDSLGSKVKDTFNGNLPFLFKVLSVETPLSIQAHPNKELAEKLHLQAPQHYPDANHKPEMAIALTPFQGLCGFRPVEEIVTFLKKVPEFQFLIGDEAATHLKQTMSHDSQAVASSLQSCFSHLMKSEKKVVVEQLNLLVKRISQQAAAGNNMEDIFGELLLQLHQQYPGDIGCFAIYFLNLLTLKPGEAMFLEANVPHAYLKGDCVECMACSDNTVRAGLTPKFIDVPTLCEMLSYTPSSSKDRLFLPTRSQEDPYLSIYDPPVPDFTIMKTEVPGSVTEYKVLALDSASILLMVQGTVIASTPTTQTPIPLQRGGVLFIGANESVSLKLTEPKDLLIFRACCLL

Structure (SMILES)	inhibition
COc1ccc(C2=Nn3c(nnc3-c3ccco3)SC2)cc1	-15.3%
CC(OC(=O)C1=COCCO1)C(=O)Nc1cc(S(=O)(=O)N2CCCCC2)ccc1Cl (configuration not stated)	-6.3%
Cc1c(Cc2ccc3c(c2)OCO3)sc(NC(=O)c2ccc3ccccc3c2)c1C(N)=O	43.1%
CN=c1scc(-c2ccc(F)cc2)n1/N=C/c1ccc(O)c(O)c1	50.4% (active)
Cc1cc(C)n2nc(C(=O)OCCOc3ccc(Br)cc3)nc2n1	7.1%
CCCCN(CC)c1nc(N)c2c(N)nc(OCC)cc2c1C#N	37.5%
CCOC(=O)c1c(N)sn(-c2ccccc2C)c1=S	61.3% (active)
COc1ccc(C(=O)OCC[N+]2(C)CCOCC2)cc1	-0.9%
CCCN(C(=O)c1cn(CC)c2nc(C)ccc2c1=O)c1c(N)n(Cc2ccccc2)c(=O)[nH]c1=O	11.3%
CN(/N=C/c1ccco1)C1=NS(=O)(=O)c2ccccc21	10.9%
CN1/C(=N\O)c2cccc3cccc1c23	5.7%
COC(=O)c1ccc(Sc2ccc(Cl)cc2)c(N)c1	9.3%
COCCn1c(C(=O)N2CCCC2)cc2c1C[C@H]1CN(C(=O)c3ccccc3)[C@@](Cc3ccc(F)cc3)(C(=O)OC)[C@@H]21	13.8%
C/C(=N\NC(=O)c1ccccc1)c1ccc(C)c([N+](=O)[O-])c1	12.4%
O=c1oc2cc(OCc3ccc(C(F)(F)F)cc3)ccc2cc1-c1ccccn1	-7%
Cc1c(N=C2C(=O)Nc3ccccc32)c(=O)n(-c2ccccc2)n1C	0.4%
COc1ccc(OC)c(N=C(N)N=C(N)N)c1	2.9%
O=[N+]([O-])c1cccnc1NCc1cccs1	-2.4%
CCOc1cc(/C=N/O)ccc1OCc1ccc(F)cc1	-0.3%
Cc1ccc(/C=C2\SC(=S)N(Cc3ccccc3)C2=O)o1	18.3%
O=c1c2ccccc2sn1-c1cc(S(=O)(=O)N2CCOCC2)ccc1N1CCCC1	92.7% (active)
Cc1ccc(O)c(CP(=O)(c2ccccc2)c2ccccc2)c1	-4.9%
Cc1c(N=Nc2ccc(O)cc2)c(=O)n(-c2ccccc2)n1C	15.5%
COc1cc2cc(CN(CCc3cccc(C)c3)C(=S)NCCCN3CCOCC3)c(=O)[nH]c2cc1OC	10.1%
O=c1[nH]c2ccccc2n2cnnc12	-5.1%
O=C(O)c1ccccc1Cc1nc2cc(Cl)ccc2c(=O)[nH]1	-7.4%

Structure (SMILES)	inhibition
O=C(CCCc1nc2ccccc2s1)Nc1ccccc1	-15.5%
C=CCN1C(=O)N/C(=C/c2ccccc2OCC(=O)Nc2ccc(F)cc2)C1=O	2.1%
Cc1cccc(C)c1NC(=O)C1c2cccc[n+]2CC(=O)N1Cc1cccs1 (configuration not stated)	-7.5%
CCN1CCN(C(c2cccs2)C(C)NC(=O)CC(C)C)CC1 (configuration not stated)	0.5%
Cc1[nH]n(-c2cccc3ccccc23)c(=O)c1C=Nc1ccc2[nH]c(=O)[nH]c2c1	14.6%
CCNc1ccc(C(=O)OCC(=O)NCCN2C(=O)CSC2=O)cc1[N+](=O)[O-]	-6.6%
O=C(/C(=N/N=C/c1ccc(O)c(O)c1O)c1ccccc1)c1ccccc1	55.5% (active)
O=S1(=O)Nc2c(ccc3cccnc23)-c2ccccc21	62% (active)
CC1=NOC(=O)/C1=C\c1ccc(-c2ccc(Cl)c(C(=O)O)c2)o1	66.6% (active)
COc1ccc(-c2nc(N)ncc2-c2csc(C)n2)c(O)c1OC	6.8%
NC(CO)C(=O)NNCc1ccc(O)c(O)c1O (configuration not stated)	78% (active)
O=[N+]([O-])c1ccc(N/N=C/c2ccc(O)c(O)c2O)c(S(=O)(=O)N2CCOCC2)c1	82.3% (active)
Cc1cc2cc(C=O)c(Cl)nc2cc1C	61.2% (active)
C/C(=N/NC(=O)c1ccncc1)c1c[nH]c2ccccc12	-0.2%
O=C(c1ccccc1)C(C(=O)N1CCc2ccccc2C1)n1ccccc1=O (configuration not stated)	8.6%
COc1ccc2c(c1)CCc1sc(NC(=O)c3ccco3)nc1-2	31.4%
CC(=O)/C(CN1CCCCC1)=N\O	-6.1%
Oc1ccccc1C1=Nc2ncnn2C(c2ccccc2)C1 (configuration not stated)	-40.5%
COc1ccc(C(=O)OCC(=O)NCCCc2ccccc2)cc1[N+](=O)[O-]	9.8%
O=C(Cc1csc(N2CCOCC2)n1)N/N=C/c1cccc(O)c1	3.3%
O=C(OCc1cc2ccccc2[nH]c1=O)C1CCCCC1	-2.3%
NC1=NC(=O)/C(=C\c2ccc(O)c([N+](=O)[O-])c2)S1	-3.7%
CCOC(=O)c1c(Cc2ccccc2)c[nH]c1C	-17.6%
O=[N+]([O-])c1cc(S(=O)(=O)N2CCCC2)ccc1NCCc1ccccc1	4.4%
CC(=O)N1CCc2cc(S(=O)(=O)CCC(=O)N3CCc4ccccc4C3)ccc21	-7.9%
CC[n+]1ccccc1/C=C/c1ccc(N(C)C)cc1	26.1%

Structure (SMILES)	inhibition
Cc1ccc2nc(-c3cccnc3SCC(=O)N3c4ccccc4CC3C)[nH]c2c1 (configuration not stated)	9.6%
CCCCNC(=O)c1sc(=S)n2c1[nH]c(=O)c1ccccc12	16.1%
COc1cc(/C=C(\NC(=O)c2ccccc2)C(=O)Nc2cccc(O)c2)c([N+](=O)[O-])cc1OC	9.6%
COc1cc(C2CC(=O)N3CN(Cc4ccco4)CSC3=C2C#N)ccc1OCc1ccccc1 (configuration not stated)	50% (active)
O=C(CCc1cnccn1)NC1CCCc2c1cnn2-c1ccc(F)cc1F (configuration not stated)	6.3%
COc1ccccc1NS(=O)(=O)c1cc(NC(=O)Nc2cccc(C)c2)ccc1N1CCCCC1	0.3%
COCCNC(=O)C(c1cccs1)N(C(=O)Cn1nnc2ccccc21)c1cccc(C(C)=O)c1 (configuration not stated)	-2.6%
C/C(=N\NC(=O)c1ccc([N+](=O)[O-])cc1)c1cccc([N+](=O)[O-])c1	3.4%
CC1(C)C(=O)OC(c2cccn2-c2ccc([N+](=O)[O-])cc2)C(C)(C)C1=O (configuration not stated)	67.5% (active)
Cc1cc(=O)c(C(=O)O)cn1Nc1ccc(F)cc1	-5.7%
O=C(CS(=O)(=O)c1ccc(Cl)cc1)NCCS(=O)(=O)c1ccc(Cl)cc1	59.5% (active)
C/C(=N\NC(=O)c1nn(C)c(C)c1Br)c1cccc(NC(=O)c2ccoc2C)c1	-8.4%
CCCN1C2CCCC1CC(NC(=S)Nc1cc(C)cc(C)c1)C2 (configuration not stated)	7.1%
O=C(OCC(CO)OC(CO)n1ccc(=O)[nH]c1=O)c1ccccc1 (configuration not stated)	7.7%
COC(=O)c1ccc(-c2nc(-c3ccc(Br)o3)no2)cc1	10.6%
CCO/N=C(\C)c1c(O)c(CC)c(-c2ccccc2)n(-c2ccccc2)c1=O	9.9%
CCOC(=O)c1c(NC(=O)Nc2ccc(Cl)cc2)sc(C)c1C	2.4%
CCCOc1ccc(C(=O)CCN2CCN(C(=O)OCC)CC2)cc1	-7.1%
CCCN1CCC(NC(=O)CCc2nnc(Cc3cc(OC)ccc3OC)o2)CC1	7.2%
CC(C)N1C(=O)S/C(=C/c2ccc(Sc3nc4ccccc4[nH]3)o2)C1=O	26.5%
S=C(c1ccc(-c2ccc(Cl)cc2)o1)N1CCCCC1	9.1%
COc1ccc(C(=O)Nc2ccc3c(c2)nc(CN2CCCC2)n3C)cc1	9.7%
O=C(Nc1ccc(N2CCCC2)c(Cl)c1)c1ccccc1[N+](=O)[O-]	-3.5%
CCCCCc1nc2sc3c(c2c(=O)n1N)CCC3	-5.8%
COc1ccc(NC(=S)Nc2ccc3snnc3c2)cc1	25%
NC1=NC2CS(=O)(=O)CC2S1 (configuration not stated)	2.4%

Structure (SMILES)	inhibition
Cc1ccc(N2C(=O)C3Sc4[nH]c(=O)sc4C(c4ccccc4)C3C2=O)cc1 (configuration not stated)	11.4%
CCC(CC)NC(=O)COC(=O)CCC(=O)c1cccs1	4.9%
Cc1cccc(NCc2ccccc2O)c1C	29%
O=C(NCc1cccnc1)c1ccc(COc2ccc3c(c2)CCC3)o1	11%
Cc1ccc(N=Cc2ccc(O)cc2O)cc1F	9.4%
O=C(Nc1ccc(N=Nc2ccccc2)cc1)c1cccc(Cl)c1	7.7%
COc1ccc(/C=N/NC(=S)SC)cc1OC	12.8%
O=C(C1=C(c2ccccc2)C(=O)c2ccccc2C1=O)c1ccccc1	48.7%
O=C(CCCN1C(=O)/C(=C/c2ccccc2)SC1=S)Nc1ccc(O)cc1	73% (active)
CCOc1ccc(NC(=O)NCC2CCN(c3ccc(OC)cc3)C2)cc1 (configuration not stated)	23.3%
C=C(C)C1Cc2c(C)nn(-c3ccccn3)c2C1 (configuration not stated)	-7.4%
COc1ccc(/C=N/Nc2cc(C)nc(N)n2)cc1	12.1%
Clc1ccccc1-c1nn2c(COc3ccccc3)nnc2s1	9.4%
S=C(c1ccc(-c2cc(Cl)ccc2Cl)o1)N1CCOCC1	11.6%
CCN(CC)S(=O)(=O)c1cccc(C(=O)N/N=C/c2cccc(O)c2O)c1	20%
O=C(CCS(=O)(=O)c1ccccc1)N1CCOCC1	-8.2%
O=Cc1ccc(O)c(O)c1	25.6%
CCOc1cc(C2C(C(=O)O)c3cc(OCC)c(OCC)cc3C(=O)N2C)ccc1O (configuration not stated)	6%
COc1cc(C(=O)OCC(=O)N(C)C)cc(NC(=O)c2ccco2)c1OC	5.7%
COc1ccc(/C=N\NC(=O)c2cc(O)c(O)c(O)c2)cc1CN1CCN(c2ccc(F)cc2)CC1	58.1% (active)
CCOc1ccc(NC(=S)Nc2ccc3nsnc3c2)cc1	46.4%
Cc1noc(C)c1C(=O)OCC(=O)NC(=O)NC12CC3CC(CC(C3)C1)C2	-2.2%
COc1ccc(CN2C(=O)c3ccccc3C2C(=O)NCCc2ccccc2)c(OC)c1 (configuration not stated)	17.9%
COC(=O)C1=C(N)Oc2cc(C)n(C)c(=O)c2C1c1ccc(Cl)cc1 (configuration not stated)	1.3%
